Sm TGR inh = qHTS Assay for the Inhibitors of Schistosoma Mansoni Peroxiredoxins. Potency, µM (titrated, usually from 114 µM), without a hit: at the highest dose activity change, negative = inhibition, most hits filed as inhibitors. actives 3% (n = 360,000). Schistosoma mansoni thioredoxin glutathione reductase (TGR), Q962Y6. purified TGR, DTNB reduction, TNB absorbance 405 nm. AID 485364, 2010; further: nearly all actives have a fitted effect of over 60% in size
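First, TGR (20 nM dispensed) and NADPH were mixed with compound. Second, a 15 min room-temperature incubation followed. Third, further NADPH and then DTNB were added to start the reaction. Finally, TNB absorbance was monitored kinetically.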
TbPYK inhibitor = qHTS of Trypanosoma Brucei Inhibitors. pyruvate kinase (Trypanosoma brucei), Q57TT1. TbPYK enzyme, Kinase-Glo Plus ATP luminescence, 45 min. Potency, µM (titrated, usually from 76.8 µM), without a hit: at the highest dose activity, negative = inhibition, actives largely listed as inhibitors. actives 0.12% (n = 410,000). AID 624173, 2012; further: nearly all actives have a fitted effect of over 50% in size
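ADP (130 uM final) triggers the TbPYK reaction after compound addition; incubation is 45 min at room temperature. Kinase-Glo Plus is then added and luminescence imaged. Normalized data are fitted to concentration-effect curves.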
RE007 growth inh = qHTS Assay for Inhibitors of the HIV-1 protein Vpr; actives 0.21% (n = 360,000); S. pombe RE007 Vpr strain, BacTiter-Glo ATP luminescence, 24 h; Potency, µM (series often up to 92.2 µM), inactives show top-dose activity change, negative = less growth, actives largely listed as inhibitors; active means well fitted falling curve with a large enough effect; inconclusive means small, poorly fitted or top-dose-only effect; inactive means no such curve, though single readings can be large or run the other way; further: nearly all actives have a fitted effect of over 50% in size
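Fission yeast strain RE007, carrying one chromosomally integrated HIV-1 vpr copy, was seeded at OD 0.01 in PMG+AL medium with 23 nL pinned compound. After 24 h at 30 °C and 99% humidity, viability was read by BacTiter-Glo luminescence.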
LmPK inh = qHTS Assay for Inhibitors of Leishmania Mexicana Pyruvate Kinase (LmPK) | Q27686 | purified LmPK, Kinase-Glo ATP luminescence, 1 h | Potency, µM (top dose mostly 57.5 µM), for inactives: at the highest dose activity change, negative = inhibition, usual class: inhibitors | actives 0.37% (n = 290,000) | AID 1721, 2009
Target sequence (Q27686 whole entry, looked up): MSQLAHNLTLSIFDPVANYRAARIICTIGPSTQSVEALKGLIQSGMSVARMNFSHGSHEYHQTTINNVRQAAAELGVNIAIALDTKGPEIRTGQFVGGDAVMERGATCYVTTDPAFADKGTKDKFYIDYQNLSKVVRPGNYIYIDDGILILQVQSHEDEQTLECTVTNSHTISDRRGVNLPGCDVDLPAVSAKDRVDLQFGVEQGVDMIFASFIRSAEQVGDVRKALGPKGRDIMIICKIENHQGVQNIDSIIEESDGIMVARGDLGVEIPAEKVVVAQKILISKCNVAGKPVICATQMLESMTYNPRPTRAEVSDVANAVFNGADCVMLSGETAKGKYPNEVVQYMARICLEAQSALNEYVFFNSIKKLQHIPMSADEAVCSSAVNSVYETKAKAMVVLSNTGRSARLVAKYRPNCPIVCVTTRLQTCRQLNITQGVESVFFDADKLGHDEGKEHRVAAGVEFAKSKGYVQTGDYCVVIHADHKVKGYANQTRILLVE
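Purified LmPK (0.1 nM) converted ADP (0.1 mM) to ATP with PEP (0.5 mM) in imidazole buffer pH 7.2 with KCl and MgCl2, 1 h at room temperature. ATP was read by Kinase-Glo luminescence; data normalized to uninhibited and no-enzyme controls.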
Giardia FBPA inh = qHTS Assay for Inhibitors of Fructose-1,6-bisphosphate Aldolase from Giardia Lamblia; A8B2U2; purified Giardia FBPA; Potency, µM (doses to about 59.6 µM), for the others: at the top dose activity, negative = inhibition, most hits filed as inhibitors; actives 0.71% (n = 290,000); AID 2451, 2010; further: nearly all actives have a fitted effect of over 55% in size
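Giardia FBPA (40 nM reagent) was preincubated 10 min at RT with compound (up to 57.5 uM final), then substrate plus GAPDH/TPI/NAD/arsenate coupling system with diaphorase/resazurin was added; resorufin fluorescence (525/598 nm) was read after 20 min.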
* marks the source's active call; other numbers are inactive results; ! = not confirmed by another sample; [ ] = another dose, or the depositor's remark. Only some compounds are listed: those with a hit (about 3.3% of all), similar ones and a draw of the others. Unless noted, the call rests on the fitted dose curve; in most records, active means well fitted curve in the direction sought with a large enough effect; inconclusive means small, poorly fitted or top-dose-only effect, or another doubt; inactive means no such curve, though single readings can be large; an effect the other way counts as inactive or inconclusive. On the % scale 0 is the no-effect control and ±100 the full control effect; potency means the concentration at half of the fitted maximal effect.

What do the screens show for `CCOc1ccc(S(=O)(=O)N(CC(=O)NCCc2ccc(OC)c(OC)c2)c2ccccc2)cc1`?
Sm TGR inh: -7%; TbPYK inhibitor: 2%

How did C/C(=N/NS(=O)(=O)c1cccc([N+](=O)[O-])c1)c1c[nH]c2ccccc12 do in these assays?
Sm TGR inh: 45µM*; TbPYK inhibitor: -11%; RE007 growth inh: -8%; LmPK inh: 1%

What do the screens show for `CCc1nnc(NC(=O)c2nc(S(=O)(=O)Cc3ccc(C)cc3)ncc2Cl)s1`?
Sm TGR inh: 32µM*; TbPYK inhibitor: -13%; RE007 growth inh: -17%; LmPK inh: 2%

How did CC(NC(=O)c1cc(-c2cccnc2)nc2ccc(Br)cc12)C1CCCO1 (stereo unspecified) do in these assays?
Sm TGR inh: 1%; TbPYK inhibitor: 3%; RE007 growth inh: -11%; LmPK inh: -6%

Results for N/C(=N\OC(=O)c1ccco1)c1ccccn1 ?
TbPYK inhibitor: inconclusive; RE007 growth inh: -7%; LmPK inh: 13µM*; Giardia FBPA inh: -4%

Results for Cc1ccc(-c2cc(-c3ccc(Cl)cc3)c(C#N)c(N)n2)o1 ?
Sm TGR inh: 3.5µM*; TbPYK inhibitor: inconclusive; RE007 growth inh: -20%; LmPK inh: -16%; Giardia FBPA inh: inconclusive

Results for Cc1ccccc1NS(=O)(=O)c1ccc(C)c(NS(C)(=O)=O)c1C ?
Sm TGR inh: 1%; TbPYK inhibitor: -2%; RE007 growth inh: 3%; LmPK inh: -1%; Giardia FBPA inh: 1%

What do the screens show for `CC(C)c1nc(N2CCN(C(=O)c3ccco3)CC2)c(C#N)c2c1COC(C)(C)C2`?
Sm TGR inh: -13%; TbPYK inhibitor: 3%; RE007 growth inh: 4%; LmPK inh: 6%; Giardia FBPA inh: -14%

What do the screens show for `O=C(O)COCC(=O)N1CCCN(c2ccc(C(F)(F)F)cn2)CC1`?
Sm TGR inh: 40µM*; TbPYK inhibitor: -16%; RE007 growth inh: 6%; LmPK inh: 9%; Giardia FBPA inh: 7%

What do the screens show for `CN(C(=O)c1cccc(N2C(=O)C3C4C=CC(C4)C3C2=O)c1)C1CCCCC1` (stereo unspecified)?
Sm TGR inh: -13%; TbPYK inhibitor: 8%; RE007 growth inh: 9%; LmPK inh: -8%; Giardia FBPA inh: -6%

Results for CC1CC=C2C(C#N)=C(N)C(C#N)(C#N)C(c3cccs3)C2C1 (stereo unspecified) ?
Sm TGR inh: 50µM*; TbPYK inhibitor: -14%; RE007 growth inh: 0%; LmPK inh: -1%; Giardia FBPA inh: inconclusive

Results for O=C(O)c1cnn2c(C(F)(F)F)cc(-c3ccco3)nc12 ?
Sm TGR inh: inconclusive; TbPYK inhibitor: 2%; RE007 growth inh: 16%; LmPK inh: 5%; Giardia FBPA inh: -6%

What do the screens show for `COC(=O)c1c(NC(=O)C(C)(C)C)sc2c1C(C(=O)OC)CC2` (stereo unspecified)?
Sm TGR inh: 32µM*; TbPYK inhibitor: -8%; RE007 growth inh: 4%; LmPK inh: 7%

How did CNS(=O)(=O)c1cccc(C(=O)OCC(=O)Nc2ccc(-c3nc4ccc(C)cc4s3)cc2)c1 do in these assays?
TbPYK inhibitor: -3%; RE007 growth inh: -21%; LmPK inh: -3%; Giardia FBPA inh: 5%

Results for CN(C(=O)CCc1ccccc1)c1nnc(-c2ccncc2)s1 ?
TbPYK inhibitor: 3%; RE007 growth inh: 4%; LmPK inh: -1%; Giardia FBPA inh: 0%

What do the screens show for `N#CC(C#N)=Cc1ccc(O)c(O)c1`?
Sm TGR inh: 1.4µM*; TbPYK inhibitor: -3%; RE007 growth inh: -1%[18.4 µM]; Giardia FBPA inh: 14µM*!

What do the screens show for `Cc1ccc(C(c2c(C)n(C)n(-c3ccccc3)c2=O)c2c(C)n(C)n(-c3ccccc3)c2=O)s1`?
Sm TGR inh: 25µM*; TbPYK inhibitor: 1%; RE007 growth inh: -8%; LmPK inh: 0%; Giardia FBPA inh: 4%

High-throughput results as filed in PubChem.
